# PfHsp40 yeast – compounds rescuing yeast from Plasmodium falciparum HSP40 toxicity; S. cerevisiae expressing PfHsp40, growth rescue, ATP luminescence; growth rescue, % at 12.5 µM; 340,000 tested, 0.68% active; AID 504582; in the data active means growth rescue above about 28%, passing the limit was not always enough;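 further: yeast W303a lacking pdr1 and pdr3 grown in galactose medium; growth measured after three days at 30 °C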
# MazEF act – activators of E. coli MazEF toxin-antitoxin RNase | activation, % at 20 µM | 350,000 tested, 0.32% active | AID 504720 | FAM/BHQ RNA-DNA oligo cleavage fluorescence, 5 h | P0AE70; in the data active means activation above about 50%
# PrPC surface inh – cell surface PrPC inhibition, primary TR-FRET screen. TR-FRET read-out. inhibition, % at 13.8 µM. 370,000 tested, 0.43% active; in the data active means inhibition above about 24%
# PrP 5UTR inh – inhibition of PrP 5' UTR reporter expression. 340,000 tested, 0.35% active. AID 488862. cell-based PrP 5' UTR mRNA reporter, plate reader. inhibition, % (no concentration beside the values); in the data active means inhibition above about 52%
# PriA SSB inh – inhibitors of Klebsiella pneumoniae PriA binding to SSB C-terminal tail. AlphaScreen SSBct-PriA binding, biotinylated peptide. 430,000 tested, 0.6% active. inhibition, % at 33 µM. AID 1272365; in the data active means inhibition mostly above about 37%, no sharp cut-off; inactive means mostly below about 20%
# PrPC confirm – cell surface PrPC inhibition, TR-FRET confirmation | shares compounds with PrPC surface inh | cell surface PrPC level | inhibition, % at 13.8 µM | 1,500 tested, 65% active | AID 743200; in the data active means inhibition above about 25%
# LD9 tox – LD9 cell cytotoxicity, PrPc inhibitor counter-screen | shares compounds with PrPC surface inh | LD9 cells cytotoxicity, luminescence viability | inhibition, % at 13.8 µM | 1,500 tested, 29% active; in the data active means inhibition above about 9.5%
# Numbers stand for hits; n = inactive; x = no result shown; ! = repeats disagree. Sampled rows, rich in hits. Any-hit rate of the full collection: about 1.8%.
SMILES,PfHsp40 yeast,MazEF act,PrPC surface inh,PrP 5UTR inh,PriA SSB inh,PrPC confirm,LD9 tox
COc1ccc(S(=O)(=O)NCc2ccco2)cc1C(=O)N1CCOCC1,n,n,n,n,n,x,x
CC(Sc1ncnc2ccccc12)C(=O)Nc1ccc2c(c1)OCO2 (centres undefined),42.3,n,29.3,n,n,36.7,n
CCOC(=O)NC(=O)CSc1ccc2ccccc2n1,n,n,49.1,n,n,48.8,n
COc1ccccc1-c1csc(N)n1,x,x,x,x,n,x,x
COc1cc(SC)ccc1C(=O)Nc1ccccn1,n,n,n,n,n,x,x
O=C1C(=O)c2ccccc2-c2ccccc21,n,n,27.0,n,n,64.8,98.7
COc1ccc(-c2cc(NCCc3ccncc3)n3ncnc3n2)cc1,n,n,106,n,n,n,n
CCOC(=O)c1csc(NC(=O)c2ccc(OCC)cc2)n1,n,n,30,n,n,n,n
Cc1cc(S(=O)(=O)c2ccc([N+](=O)[O-])cn2)ccc1Br,n,n,n,n,n,x,x
O=C(Nc1ccc(Cl)cc1)O/N=C(\c1ccccc1)c1ccccn1,n,n,n,n,x,x,x
CCOC(=O)c1sc2nc(CC(=O)OC)nc(NCCN3CCOCC3)c2c1C,n,n,n,n,n,x,x
COc1ccc2ccccc2c1/C=N/NC(=O)c1cccc([N+](=O)[O-])c1,n,n,26.2,n,x,n,n
CCOC(=O)c1c(C)[nH]c(C(=O)NC2CCSc3ccccc32)c1C (centres undefined),x,x,x,x,n,x,x
NC(=O)C1CCN(C(=O)c2cc(-c3ccccc3Cl)nc3ccccc23)CC1,n,n,42.5,n,n,43.2,n
CN1CCC(N(C)c2ncnc3ccc(Br)cc23)CC1,n,n,n,n,n,x,x
CCCCOP(=O)(c1ccc(N(C)C)cc1)C(O)c1c(Cl)cccc1Cl (centres undefined),n,n,n,n,n,x,x
Cc1nnsc1Sc1ccccc1C(=O)O,n,n,n,n,n,x,x
O=C(c1cccc(C(F)(F)F)c1)C1CCCN(Cc2ncc[nH]2)C1 (centres undefined),n,n,n,n,n,x,x
CC(Sc1cnc2ccccc2n1)C(=O)O (centres undefined),n,n,39.4,n,n,47.4,n
CCCCC(=O)NC(c1ccc(Cl)cc1)c1ccc2cccnc2c1O (centres undefined),n,n,28.6,n,n,n,11.4
CC(C)(C)c1ccc(S(=O)(=O)Nc2ccc(C(O)(C(F)(F)F)C(F)(F)F)cc2)cc1,x,x,26,x,x,n,n
CCN(CC)c1ccc2cc(-c3nc4ccccc4n3C)c(=O)oc2c1,n,n,n,n,n,x,x
O=C(CN1CCC(c2nnc(C(F)(F)F)o2)CC1)N1CCCc2ccccc21,x,x,x,x,n,x,x
CCn1c(=O)c(C(=O)NCCc2ccc(OC)c(OC)c2)c(O)c2ccccc21,n,n,n,x,n,x,x
O=C(Nc1ccc(F)cc1)c1nc(S(=O)(=O)Cc2ccccc2)ncc1Cl,n,n,66,n,n,64,94
SMILES,PfHsp40 yeast,MazEF act,PrPC surface inh,PrP 5UTR inh,PriA SSB inh,PrPC confirm,LD9 tox
O=C(Cc1ccccc1)Nc1cccc(NC(=O)c2cccs2)c1,n,n,32,n,n,n,n
CCCNC(=O)NNC(=O)c1ccc(F)cc1,n,n,n,n,n,x,x
C=C1C(C)C2C(Cc3ccccc3)NC(=O)C23C(OC(C)=O)C=CC(C)(O)CC(C)CC=CC3C1O (centres undefined),n,n,39.9,n,n,32.0,n
CCCNC(=O)Nc1ccc2c(c1)N(C)C(=O)c1ccccc1S2,n,n,n,n,n,x,x
CCCOC(=S)NC(=O)c1sc2ccccc2c1Cl,n,n,32,x,n,38,n
O=C(Nc1ccc(OCc2ccccc2)cc1)c1cccs1,n,n,25,n,n,n,n
CSc1sc(C(=O)O)c2c1C(=O)CC(C)(C)C2,n,n,n,n,n,x,x
O=C(NN1C(=O)C2C3C=CC(C4CC34)C2C1=O)c1ccc(Cl)c(Cl)c1 (centres undefined),n,n,n,n,n,x,x
CCCC(=O)NC(c1ccc(Cl)cc1Cl)c1ccc2cccnc2c1O (centres undefined),n,n,28.1,n,n,n,11.9
CCOC(=O)COc1cc(Br)c(/C=N/Nc2ccccc2)cc1OC,n,n,61,n,x,64,n
Cc1c(NS(=O)(=O)c2ccc(Br)cc2)c(=O)n(-c2ccccc2)n1C,n,n,n,n,n,x,x
CC1CCN(c2ccc3nnc(CCC(=O)N4CCCCC4)n3n2)CC1,n,n,n,n,n,x,x
COc1ccc(C(C)=O)cc1CSc1nnc(-c2ccncc2)n1C,n,n,n,n,n,x,x
CC(C)Cc1cc(C(=O)Nc2ccc3c(c2)OCO3)no1,n,n,31.1,n,n,29.2,n
NC(=O)c1ccc(-c2ccc(Br)cc2)o1,n,n,53,n,n,63,n
CCOC(=O)Nc1ccc2nc3n(c(=O)c2c1)CCCCC3,n,n,n,n,n,x,x
CN1CCN(C2=CC3=CC(=C(C#N)C#N)CCC3CC2)CC1 (centres undefined),n,x,x,n,n,x,x
COc1cccc2sc3cc(NCc4ccc5c(c4)OCO5)ccc3c(=O)c12,n,n,94.5,n,n,139.3,n
CCCCOC(=O)Nc1cccc(C(=O)OCC)c1,n,n,n,n,n,x,x
CC(C)c1c(C(=O)N/N=C2\CCc3ccccc32)nnn1-c1nonc1N,n,n,n,n,x,x,x
Cc1cc(C)c2sc(NNC(=O)c3ccc(S(=O)(=O)N4CCc5ccccc5C4)cc3)nc2c1,364,n,29,n,n,30,12
CCOC(=O)CN1CCC(COCc2ccc(C#N)cc2)CC1,x,x,x,x,n,x,x
Cc1cc(NC(=O)CSc2nc(CCC3CCCC3)nc3ccccc23)no1,n,n,43.1,n,n,55.6,n
Cc1nc2ccc(Br)cc2c(-c2ccccc2)c1C(=O)O,n,n,61.9,n,n,81.9,n
COc1nc(-c2ccccc2)c2cc(Br)ccc2n1,n,n,35.8,n,n,71.0,n
CCOC(=O)C1=C(C(F)(F)F)Nc2ncnn2C1c1ccc(OC)c(OC)c1OC (centres undefined),n,n,n,n,n,x,x
O=C(Nc1ccc(N2CCN(C(=O)c3ccccc3)CC2)cc1)c1ccc(Br)o1,n,n,n,n,n,x,x
Cc1ccc(-n2nc3ccc(NC(=S)NC(=O)/C=C/c4ccco4)cc3n2)cc1,n,n,65,n,n,42,n
Cc1ccccc1CS(=O)(=O)c1ncc(Cl)c(C(=O)Nc2ccc(F)cc2)n1,n,n,n,n,n,x,x

# Compound activity from PubChem.
